# This excerpt belongs to a sample that is enriched for the strongest signals.
# B1: Flo1 (Saccharomyces cerevisiae), P32768 (protein)
# chain: SGATEACLPAGQRKSGMNINFYQYSLKDSSTYSNAAYMAYGYASKTKLGSVGGQTDISIDYNIPCVSSSGTFPCPQEDSYGNWGCKGMGACSNSQGIAYWSTDLFGFYTTPTNVTLEMTGYFLPPQTGSYTFKFATVDDSAILSVGGATAFNCCAQQQPPITSTNFTIDGIKPWGGSLPPNIEGTVYMYAGYYYPMKVVYSNAVSWGTLPISVTLPDGTTVSDDFEGYVYSFDDDLSQSNCTVPDPSNY
# How the values were obtained:
# Experiment in all cases: glycan array binding signal (z-score within array); higher = stronger binding
# Conditions in all cases: glycan notation: IUPAC condensed, linker removed
# [1] = target: Gal(b1-4)GlcNAc(b1-3)Gal(b1-4)GlcNAc(b1-3)Gal(b1-4)GlcNAc(b1-3)Gal(b1-4)GlcNAc(b1-2)[Gal(b1-4)GlcNAc(b1-3)Gal(b1-4)GlcNAc(b1-3)Gal(b1-4)GlcNAc(b1-3)Gal(b1-4)GlcNAc(b1-6)]Man(a1-6)[Gal(b1-4)GlcNAc(b1-3)Gal(b1-4)GlcNAc(b1-3)Gal(b1-4)GlcNAc(b1-3)Gal(b1-4)GlcNAc(b1-2)Man(a1-3)]Man(b1-4)GlcNAc(b1-4)[Fuc(a1-6)]GlcNAc
# How it was run: (§1)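 From the Consortium for Functional Glycomics database, 3228 arrays were curated, keeping only those whose protein sequence was available. Binding is given as a within-array Z-score averaged across arrays sharing a protein sequence and across linkers. Negative Z-scores can be read as non-binding.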
# [2] = target: Gal(b1-4)GlcNAc(b1-6)Gal(b1-4)GlcNAc
# How it was run: as §1
# [3] = target: Gal3S(b1-3)GalNAc
# How it was run: as §1
# [4] = target: Gal3S(b1-4)GlcNAc6S
# How it was run: as §1
# [5] = target: Gal3S(b1-4)[Fuc(a1-3)]GlcNAc
# How it was run: as §1
# [6] = target: Gal3S(b1-4)[Fuc(a1-3)]GlcNAc6S
# How it was run: as §1
# [7] = target: Gal6S(b1-4)GlcNAc6S
# How it was run: as §1
# [8] = target: GalNAc(b1-4)Gal(b1-4)Glc
# How it was run: as §1
# [9] = target: GalNAc3S(b1-4)GlcNAc
# How it was run: as §1
# [10] = target: GalNAc4S6S(b1-4)GlcNAc
# How it was run: as §1
# [11] = target: GlcNAc(a1-4)Gal(b1-4)GlcNAc(b1-3)Gal(b1-4)[Fuc(a1-3)]GlcNAc(b1-3)Gal(b1-4)[Fuc(a1-3)]GlcNAc
# How it was run: as §1
# [12] = target: GlcNAc(a1-6)Gal(b1-4)GlcNAc
# How it was run: as §1
# [13] = target: GlcNAc(b1-2)Man(a1-3)[GlcNAc(b1-4)][GlcNAc(b1-2)Man(a1-6)]Man(b1-4)GlcNAc(b1-4)[Fuc(a1-6)]GlcNAc
# How it was run: as §1
# [14] = target: GlcNAc(b1-3)Gal(b1-4)GlcNAc(b1-3)Gal(b1-4)GlcNAc(b1-3)Gal(b1-4)GlcNAc(b1-3)Gal(b1-4)GlcNAc(b1-2)Man(a1-3)[GlcNAc(b1-3)Gal(b1-4)GlcNAc(b1-3)Gal(b1-4)GlcNAc(b1-3)Gal(b1-4)GlcNAc(b1-3)Gal(b1-4)GlcNAc(b1-2)Man(a1-6)]Man(b1-4)GlcNAc(b1-4)[Fuc(a1-6)]GlcNAc
# How it was run: as §1
# [15] = target: GlcNAc(b1-3)Gal(b1-4)GlcNAc(b1-6)[Gal(b1-3)]GalNAc
# How it was run: as §1
# [16] = target: GlcNAc(b1-3)Gal(b1-4)GlcNAc(b1-6)[GlcNAc(b1-3)]Gal(b1-4)GlcNAc
# How it was run: as §1
# [17] = target: GlcNAc(b1-4)[GlcNAc(b1-6)]GalNAc
# How it was run: as §1
# [18] = target: Man(a1-2)Man(a1-2)Man(a1-3)Man
# How it was run: as §1
# [19] = target: Man(b1-4)GlcNAc
# How it was run: as §1
# [20] = target: Neu5Ac(a2-3)Gal(b1-3)GalNAc(b1-3)Gal(a1-4)Gal(b1-4)Glc
# How it was run: as §1
# [21] = target: Neu5Ac(a2-3)Gal(b1-3)[Fuc(a1-4)]GlcNAc(b1-3)Gal(b1-3)[Fuc(a1-4)]GlcNAc
# How it was run: as §1
# [22] = target: Neu5Ac(a2-3)Gal(b1-4)GlcNAc(b1-2)[Neu5Ac(a2-3)Gal(b1-4)GlcNAc(b1-4)]Man(a1-3)[GlcNAc(b1-4)][Neu5Ac(a2-3)Gal(b1-4)GlcNAc(b1-4)Man(a1-6)]Man(b1-4)GlcNAc(b1-4)GlcNAc
# How it was run: as §1
# [23] = target: Neu5Ac(a2-3)[GalNAc(b1-4)]Gal(b1-4)GlcNAc
# How it was run: as §1
# [24] = target: Neu5Ac(a2-6)Gal(b1-4)GlcNAc(b1-3)GalNAc
# How it was run: as §1
# [25] = target: Neu5Ac(a2-6)GlcNAc(b1-4)GlcNAc
# How it was run: as §1
# [26] = target: Neu5Ac(a2-8)Neu5Ac(a2-3)Gal(b1-3)GalNAc(b1-4)[Neu5Ac(a2-3)]Gal(b1-4)Glc
# How it was run: as §1
# [27] = target: Neu5Gc(a2-6)Gal(b1-4)GlcNAc
# How it was run: as §1
binder,measurement,setting,value
B1,glycan array binding signal (z-score),[1],1.44
same,glycan array binding signal (z-score),[2],-0.551
same,glycan array binding signal (z-score),[3],-0.392
same,glycan array binding signal (z-score),[4],-0.289
same,glycan array binding signal (z-score),[5],-0.778
same,glycan array binding signal (z-score),[6],-0.547
same,glycan array binding signal (z-score),[7],-0.216
same,glycan array binding signal (z-score),[8],3.53
same,glycan array binding signal (z-score),[9],-0.358
same,glycan array binding signal (z-score),[10],3.28
same,glycan array binding signal (z-score),[11],2.23
same,glycan array binding signal (z-score),[12],-0.009
same,glycan array binding signal (z-score),[13],0.011
same,glycan array binding signal (z-score),[14],-0.202
same,glycan array binding signal (z-score),[15],-0.618
same,glycan array binding signal (z-score),[16],-2.82
same,glycan array binding signal (z-score),[17],-0.024
same,glycan array binding signal (z-score),[18],0.403
same,glycan array binding signal (z-score),[19],-0.306
same,glycan array binding signal (z-score),[20],-0.211
same,glycan array binding signal (z-score),[21],0.24
same,glycan array binding signal (z-score),[22],0.143
same,glycan array binding signal (z-score),[23],0.215
same,glycan array binding signal (z-score),[24],0.748
same,glycan array binding signal (z-score),[25],-0.394
same,glycan array binding signal (z-score),[26],1.62
same,glycan array binding signal (z-score),[27],-0.199
